Results from the supplement of paper PMC6089552.
Out of some 3,200 compounds screened, about 300 (9.4%) showed activity. What follows is part of a selection rich in actives, with near analogues and random picks from the rest.

Test system: A673/TR/shEF
Assay: cell viability (LOESS-normalised, relative to median of negative controls) (log2 ratio); higher = more viable cells (less compound effect), active = hit call of the paper (over 3 MAD below the median)
Conditions: treatment time: 72 h
Procedure, shortened: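 A673/TR/shEF Ewing sarcoma cells (1,500 per well, 384-well plates) were grown with or without doxycycline to induce EWS-FLI1 shRNA knockdown, starting 24 h before compounds. Library compounds at two or more concentrations, with DMSO controls, were added for three days. Cell viability was read by CellTiter-Glo luminescence on an Envision reader, then LOESS-corrected per plate, divided by the median of negative controls and log2-transformed. Hits were wells at least three median absolute deviations from the median of all screened wells.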

[1] = 0.25 µM, library screen: screen1, EWS-FLI1 expression: high (no doxycycline)
[2] = 0.25 µM, library screen: screen1, EWS-FLI1 expression: low (doxycycline-induced shRNA knockdown)
[3] = 2.5 µM, library screen: screen1, EWS-FLI1 expression: high (no doxycycline)
[4] = 2.5 µM, library screen: screen1, EWS-FLI1 expression: low (doxycycline-induced shRNA knockdown)
[5] = 0.25 µM, library screen: screen2, EWS-FLI1 expression: high (no doxycycline)
[6] = 0.25 µM, library screen: screen2, EWS-FLI1 expression: low (doxycycline-induced shRNA knockdown)
[7] = 2.5 µM, library screen: screen2, EWS-FLI1 expression: high (no doxycycline)
[8] = 2.5 µM, library screen: screen2, EWS-FLI1 expression: low (doxycycline-induced shRNA knockdown)
[9] = 0.103 µM, library screen: screen3, EWS-FLI1 expression: high (no doxycycline)
[10] = 0.103 µM, library screen: screen3, EWS-FLI1 expression: low (doxycycline-induced shRNA knockdown)
[11] = 0.308 µM, library screen: screen3, EWS-FLI1 expression: high (no doxycycline)
[12] = 0.308 µM, library screen: screen3, EWS-FLI1 expression: low (doxycycline-induced shRNA knockdown)
[13] = 0.926 µM, library screen: screen3, EWS-FLI1 expression: high (no doxycycline)
[14] = 0.926 µM, library screen: screen3, EWS-FLI1 expression: low (doxycycline-induced shRNA knockdown)
[15] = 2.8 µM, library screen: screen3, EWS-FLI1 expression: high (no doxycycline)
[16] = 2.8 µM, library screen: screen3, EWS-FLI1 expression: low (doxycycline-induced shRNA knockdown)
[17] = 8.3 µM, library screen: screen3, EWS-FLI1 expression: high (no doxycycline)
[18] = 8.3 µM, library screen: screen3, EWS-FLI1 expression: low (doxycycline-induced shRNA knockdown)
[19] = 25 µM, library screen: screen3, EWS-FLI1 expression: high (no doxycycline)
[20] = 25 µM, library screen: screen3, EWS-FLI1 expression: low (doxycycline-induced shRNA knockdown)
[21] = 0.025 µM, library screen: screen1, EWS-FLI1 expression: high (no doxycycline)
[22] = 0.025 µM, library screen: screen1, EWS-FLI1 expression: low (doxycycline-induced shRNA knockdown)
[23] = 25 µM, library screen: screen1, EWS-FLI1 expression: high (no doxycycline)
[24] = 25 µM, library screen: screen1, EWS-FLI1 expression: low (doxycycline-induced shRNA knockdown)

Measured: cell viability (log2)

S=c1[nH]nc(COc2ccc(Cl)cc2Cl)n1-c1ccccc1
inactive: [1] 0.00963 | [2] 0.148 | [3] 0.0937 | [4] 0.0872

C[C@@H]1CC[C@@]2(OC1)O[C@H]1C[C@H]3[C@@H]4CC[C@H]5C[C@@H](O)CC[C@]5(C)[C@H]4CC(=O)[C@]3(C)[C@H]1[C@@H]2C
inactive: [1] 0.102 | [2] -0.00894 | [3] 0.127 | [4] 0.0766

Nc1nc(OCc2ccccc2)c2[nH]cnc2n1
inactive: [5] 0.21 | [6] 0.111 | [7] 0.106 | [8] 0.0266

Nc1ncnc2nc[nH]c12
inactive: [9] -0.0276 | [10] 0.0358 | [1] -0.00904 | [2] 0.112 | [11] 0.0266 | [12] 0.0376 | [13] 0.0356 | [14] 0.0359 | [3] 0.0839 | [4] 0.087 | [15] -0.0229 | [16] 0.045 | [17] -0.016 | [18] 0.0209 | [19] 0.0262 | [20] 0.0745

Nc1ncc2[nH]cnc2n1
inactive: [21] 0.156 | [22] 0.0178 | [1] 0.22 | [2] 0.0137 | [4] 0.025 | [23] -0.0198 | [24] 0.0477
active: [3] -0.0954

CN1CCC[C@@H]1c1cccnc1
inactive: [5] 0.0881 | [6] 0.0848 | [7] 0.112 | [8] 0.123

C[C@H](C[C@@H](O)[C@@H]1OC1(C)C)[C@@H]1CC[C@]2(C)C3=CC[C@H]4C(C)(C)C(=O)CC[C@]4(C)[C@H]3CC[C@@]12C
inactive: [1] 0.0762 | [2] 0.064 | [3] 0.0491 | [4] 0.136

Nc1ncnc2c1ncn2C1CCCO1 (stereo not given)
active: [5] -0.183 | [6] -0.136 | [7] -0.771 | [8] -0.568

Nc1nc(F)nc2c1ncn2[C@@H]1O[C@H](CO)[C@@H](O)[C@@H]1O
inactive: [9] -0.0149 | [10] 0.0418 | [11] 0.0122 | [12] 0.0299 | [13] -0.0547 | [14] 0.0332 | [15] 0.0695 | [16] 0.0196 | [17] 0.023 | [18] 0.0649 | [19] 0.0762 | [20] 0.0699

CNc1ncnc2c1ncn2[C@@H]1O[C@H](CO)[C@@H](O)[C@H]1O
inactive: [5] 0.104 | [6] 0.0674 | [7] 0.0505 | [8] 0.098

Nc1ncnc2c1ncn2C1CCCC1
inactive: [5] 0.222 | [6] 0.00723 | [7] 0.162 | [8] 0.101

Nc1ncnc2c1c(I)cn2[C@@H]1O[C@H](CO)[C@@H](O)[C@H]1O
active: [3] -1.08 | [4] -0.349 | [23] -2.42 | [24] -2.11
inactive: [21] 0.145 | [22] -0.151 | [1] -0.0341 | [2] -0.172

Nc1ncnc2c1ncn2[C@@H]1O[C@H](CO)[C@@H](O)[C@@H]1O
inactive: 0.025 µM, library screen: screen2, EWS-FLI1 expression: high (no doxycycline) 0.125 | 0.025 µM, library screen: screen2, EWS-FLI1 expression: low (doxycycline-induced shRNA knockdown) 0.0247 | [9] 0.0965 | [10] 0.0781 | [5] 0.146 | [6] 0.0437 | [11] 0.134 | [12] 0.0881 | [13] 0.113 | [14] 0.0711 | [7] 0.229 | [8] 0.0883 | [15] 0.122 | [16] 0.114 | [17] 0.0774 | [18] 0.127 | 25 µM, library screen: screen2, EWS-FLI1 expression: high (no doxycycline) 0.0602 | 25 µM, library screen: screen2, EWS-FLI1 expression: low (doxycycline-induced shRNA knockdown) 0.0701 | [19] 0.0148 | [20] 0.128

Nc1nccc2c1ncn2[C@@H]1O[C@H](CO)[C@@H](O)[C@H]1O
inactive: [5] 0.199 | [6] 0.0735 | [7] 0.0748 | [8] 0.125

Nc1ncnc2c1ncn2[C@@H]1O[C@H](CO)[C@@H](O)[C@H]1O
active: [5] -0.195
inactive: [9] 0.0648 | [10] 0.118 | [1] 0.105 | [2] 0.0646 | [6] 0.0787 | [11] 0.108 | [12] 0.149 | [13] 0.0961 | [14] 0.106 | [3] 0.129 | [4] 0.198 | [7] 0.141 | [8] 0.177 | [15] 0.133 | [16] 0.0552 | [17] 0.0565 | [18] 0.0635 | [19] 0.137 | [20] 0.158

Nc1ncnc2c1ncn2C1OC(C(=O)NC2CC2)C(O)C1O (stereo not given)
inactive: [5] 0.208 | [6] 0.0695 | [7] 0.136 | [8] 0.0888

COc1ccc(C(C)C(=O)c2ccc(O)cc2O)cc1 (stereo not given)
inactive: [1] 0.0783 | [2] 0.0339 | [3] 0.16 | [4] 0.123

CCOc1ccc(C(=O)c2cc(O)c(OC)c(OC)c2O)cc1
inactive: [1] 0.0714 | [2] 0.0518 | [3] 0.162 | [4] 0.129

CC(=O)OC1CCC2(C)C3=C(CC[C@H]2C1(C)C)[C@@]1(C)CC[C@@H]([C@@H](C)CCC=C(C)C)[C@]1(C)CC3 (stereo not given in full)
inactive: [1] 0.058 | [2] -0.000522 | [3] 0.0338 | [4] -0.0772

CCN1C(=O)/C(=C\c2cn(CCC#N)nc2-c2ccc(F)cc2)SC1=S
inactive: [1] 0.0868 | [2] 0.118 | [3] 0.107 | [4] -0.0141

O=C(NCc1ccco1)/C(=C\c1ccco1)NC(=O)c1cccs1
inactive: [1] 0.0268 | [2] 0.0429 | [3] 0.0986 | [4] 0.0245

O[C@@H](c1cc(C(F)(F)F)nc2c(C(F)(F)F)cccc12)[C@H]1CCCCN1
inactive: [1] 0.149 | [2] 0.0284 | [3] 0.156 | [4] 0.0765

OCC1OC(O)C(O)C(O)C1O (stereo not given)
inactive: [9] 0.00138 | [10] 0.0347 | [11] 0.0849 | [12] 0.0509 | [13] 0.0635 | [14] 0.0529 | [15] 0.0615 | [16] 0.0566 | [17] 0.0472 | [18] -0.0279 | [19] 0.168 | [20] 0.04
